TR SRC2 fluor cs = Texas Red fluorescence interference in TRb-SRC2 counter-screen. TRb/SRC2 Texas Red total fluorescence interference. Potency, µM (titrated, usually from 106 µM), without a hit: top-dose fluorescence change, negative = quenching. 280,000 tested, 0.29% active; active = well fitted curve in either direction with a large enough effect; inconclusive = small, poorly fitted or top-dose-only effect; note: potency is the fitted concentration of half-maximal effect; % is set by controls: 0 for no effect and ±100 for the full control effect
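Human TRβ ligand-binding domain (0.6 uM) and Texas Red SRC2 peptide (20 nM) in Tris buffer with 1 uM T3 and 5% DMSO were incubated with pinned compound for 5 hr at ambient temperature. Total fluorescence was computed as S + 2P (555/632 nm).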
CBFb RUNX1 block = inhibitors of human CBF-beta and RUNX1 interaction. Q01196+Q13951. AlphaScreen CBFb-His/RUNX1-biotin binding, biochemical. Potency, µM (highest dose often 59.8 µM), for inactives: top-dose activity, negative = inhibition, usual class: inhibitors. 230,000 tested, under 10 active; note: % of control where 0% means no effect
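Read-out: AlphaScreen. Format: His-CBF-beta with biotinylated RUNX1 (30 nM each) preincubated 20 min, compound 15 min, Ni-chelate plus streptavidin beads 90 min; room temperature throughout.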
TRb-SRC2 inh = disrupts binding of human TR beta to SRC2; TRbeta-SRC2 peptide binding, fluorescence polarization; receptor liganded with 1 µM T3; Potency, µM (highest dose often 106 µM), without a hit: at the highest dose activity change, negative = inhibition, actives largely listed as inhibitors; 280,000 tested, 0.065% active;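 note: potency is the fitted concentration of half-maximal effect; plate controls were bound peptide for no effect and peptide without receptor for full effect; nearly all actives have a fitted effect of over 50% in size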
Target sequence (P10828 whole entry, looked up): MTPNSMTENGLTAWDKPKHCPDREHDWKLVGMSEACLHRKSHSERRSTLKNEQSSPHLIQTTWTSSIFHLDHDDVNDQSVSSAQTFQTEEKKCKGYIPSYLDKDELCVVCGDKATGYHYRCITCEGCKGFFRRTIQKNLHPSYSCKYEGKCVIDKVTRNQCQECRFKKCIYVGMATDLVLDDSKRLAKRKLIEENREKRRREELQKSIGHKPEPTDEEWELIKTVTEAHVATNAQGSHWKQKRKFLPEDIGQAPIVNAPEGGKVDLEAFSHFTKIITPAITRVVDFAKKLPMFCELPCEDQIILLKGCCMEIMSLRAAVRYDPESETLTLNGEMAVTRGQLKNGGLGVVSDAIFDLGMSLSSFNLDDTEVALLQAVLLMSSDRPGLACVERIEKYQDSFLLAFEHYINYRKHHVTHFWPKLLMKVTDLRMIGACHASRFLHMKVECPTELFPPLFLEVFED
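Binding of a 20-amino-acid Texas Red SRC2 peptide (20 nM) to TRb ligand-binding domain (0.6 uM) with agonist T3 at 1 uM was followed by fluorescence polarization after a 5 hr room-temperature incubation.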
Epigenetic reg = epigenetic control regulation, reporter derepression | AID 1865 | 280,000 tested, 0.2% active | murine LDR cells, GFP reporter derepression, 30 h | Potency, µM (doses to about 53.9 µM), for the others: at the top dose GFP activation, usual class: activators; note: potency is the fitted concentration of half-maximal effect; % of control where 0% means no effect; nearly all actives have a fitted effect of over 60% in size
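Reporter derepression read as number of fluorescent GFP-positive objects, 20-120 um in size, counted by laser-scanning cytometer. Mouse LDR line with an epigenetically silenced CMV-GFP locus; compound incubation 30 h, 37 C.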
RGS12 GoLoco inh = inhibitors of human Gai1-RGS12 GoLoco interaction (red fluorophore) | P63096 | Gai1:RGS12 GoLoco peptide FP, rhodamine, 10 min | Potency, µM (top dose mostly 61.6 µM), for the others: at the top dose activity, negative = inhibition, actives largely listed as inhibitors | 230,000 tested, 0.44% active | AID 880; active = well fitted inhibition curve with a large enough effect, not every such curve was filed as active; inactive = no such curve, though single readings can be large or run the other way; note: potency is the fitted concentration of half-maximal effect; % is set by controls: 0 for no effect and ±100 for the full control effect; nearly all actives have a fitted effect of over 30% in size
Starred values were filed as active, the others as inactive; [ ] = another dose, or the depositor's remark. Only some compounds are listed: those with a hit (about 0.71% of all), similar ones and a draw of the others. Unless noted, calls come from the whole dose curve; as a rule, active = well fitted curve in the direction sought with a large enough effect; inconclusive = small, poorly fitted or top-dose-only effect, or another doubt; inactive = no such curve, though single readings can be large; an effect the other way counts as inactive or inconclusive.

Results for COc1cc(NC(=O)CC(c2ccc(C)cc2)N2Cc3ccccc3C2=O)cc(OC)c1 (centres undefined) ?
TR SRC2 fluor cs: 0%; TRb-SRC2 inh: 6%; Epigenetic reg: 3%

What do the screens show for `CCC(=Nc1ccc(N)cc1)C1=C(O)C(C(=O)OC)C(C)(C)CC1=O` (centres undefined)?
TR SRC2 fluor cs: 45µM*[fluorescent]; CBFb RUNX1 block: -24%; TRb-SRC2 inh: 28µM*; Epigenetic reg: inconclusive

What do the screens show for `COc1ccc(-n2ccnc(NCc3ccccc3OC)c2=O)cc1`?
TR SRC2 fluor cs: 0%; TRb-SRC2 inh: -2%; Epigenetic reg: -4%

How did CN(N=O)c1ccc(/C=C\c2ccnc3ccccc23)cc1 do in these assays?
RGS12 GoLoco inh: -4%[14.2 µM]

Results for CCn1c(/C=C/Nc2ccccc2)[n+](CC)c2cc(Cl)c(Cl)cc21 ?
TR SRC2 fluor cs: -2%; CBFb RUNX1 block: 3%; TRb-SRC2 inh: -4%; Epigenetic reg: 5%; RGS12 GoLoco inh: 1.6µM*

Results for NC(=O)NOC[C@@H]1NC(=O)NC1=O ?
RGS12 GoLoco inh: 8%[14.2 µM]

Results for CCOC(=O)c1ccc(NC(=O)CSc2nc(-c3ccc(F)cc3)cc(C(F)(F)F)c2C#N)cc1 ?
TR SRC2 fluor cs: inconclusive; TRb-SRC2 inh: -4%; Epigenetic reg: 7.1µM*

What do the screens show for `O=S(=O)(NCc1ccc(Cl)cc1)c1ccc2[nH]c3c(c2c1)CCCC3`?
TR SRC2 fluor cs: 25µM*[quencher]; TRb-SRC2 inh: -7%; Epigenetic reg: 0%

How did CCOC(=O)N1CCN(Cc2ccccn2)CC1 do in these assays?
TR SRC2 fluor cs: 0%; CBFb RUNX1 block: 1%; TRb-SRC2 inh: -5%; Epigenetic reg: -1%; RGS12 GoLoco inh: -4%

How did COc1cccc(/C=N/N2C(=O)C3C4c5ccccc5C(c5ccccc54)C3C2=O)c1OC (centres undefined) do in these assays?
TR SRC2 fluor cs: 3%; CBFb RUNX1 block: 3%; TRb-SRC2 inh: -1%; Epigenetic reg: 6%; RGS12 GoLoco inh: 6%

Results for CCC(C)Nc1ccc(NC(C)CC)cc1 (centres undefined) ?
TR SRC2 fluor cs: inconclusive; CBFb RUNX1 block: inconclusive; TRb-SRC2 inh: -30%[201 µM]; RGS12 GoLoco inh: 32µM*

Results for Nc1ncnc2nc(-c3ccc(N4CCOCC4)nc3)cc(-c3cccc(Br)c3)c12 ?
TR SRC2 fluor cs: -19%; CBFb RUNX1 block: inconclusive; TRb-SRC2 inh: -2%; Epigenetic reg: inconclusive; RGS12 GoLoco inh: -7%

Results for COc1cccc(C2CC(=O)Nc3c2c(=O)n(C)c2nc4ccccc4n32)c1 (centres undefined) ?
TR SRC2 fluor cs: 3%; TRb-SRC2 inh: -1%; Epigenetic reg: 0%

Results for N#CC(C#N)=C1NC2(CCCCC2)Cc2ccccc21 ?
TR SRC2 fluor cs: -5%; CBFb RUNX1 block: 2%; TRb-SRC2 inh: -2%; Epigenetic reg: 1%; RGS12 GoLoco inh: -2%

How did CC(C)c1cccc(C(C)C)c1 do in these assays?
TR SRC2 fluor cs: -2%[201 µM]; TRb-SRC2 inh: 1%[201 µM]

What do the screens show for `CCCCCCCC/C=C\CCCCCCCC(=O)OC[C@@H](O)[C@H]1OC[C@H](O)[C@H]1O`?
TR SRC2 fluor cs: 2%[201 µM]; TRb-SRC2 inh: 6%[201 µM]

What do the screens show for `CCSc1ncc(Cl)c(C(=O)Nc2sc3c(c2C(=O)NC)CCCC3)n1`?
TR SRC2 fluor cs: -11%; TRb-SRC2 inh: -5%; Epigenetic reg: 7.1µM*

What do the screens show for `OCc1cccc(Oc2ccccc2)c1`?
TR SRC2 fluor cs: -2%[201 µM]; TRb-SRC2 inh: 3%[201 µM]

What do the screens show for `CS[C@]12C(=O)C[C@]3(C)[C@@H](CC[C@@]3(O)C(=O)CO)[C@@H]1CCC1=CC(=O)CC[C@]12C`?
RGS12 GoLoco inh: 5%[14.2 µM]

How did O=C(O)[C@@H]1[C@@H]2C[C@@H]3[C@@H](OC(=O)[C@@H]31)[C@H]2Br do in these assays?
RGS12 GoLoco inh: 5%[14.2 µM]

Results for O=c1c(O)cc(C2Oc3cc(O)cc(O)c3CC2O)cc2c(C3Oc4cc(O)cc(O)c4CC3O)cc(O)c(O)c12 (centres undefined) ?
TR SRC2 fluor cs: 28µM*[quencher]; TRb-SRC2 inh: 1%; Epigenetic reg: -1%; RGS12 GoLoco inh: -19%

What do the screens show for `O=c1c(-c2cccs2)nc2cncnc2n1-c1ccccc1`?
RGS12 GoLoco inh: 64%

Results for COc1cc(/C=C(\C#N)c2nc3ccccc3s2)ccc1OCC(=O)Nc1ccccc1 ?
TR SRC2 fluor cs: 2%; CBFb RUNX1 block: -3%; TRb-SRC2 inh: -1%; Epigenetic reg: 3.2µM*; RGS12 GoLoco inh: 162%

How did COc1ccc(/C=C/C(=O)Nc2ccc3nc(N4CCC(C)CC4)cc(C)c3c2)cc1 do in these assays?
TR SRC2 fluor cs: -1%; TRb-SRC2 inh: 0%; Epigenetic reg: 22µM*

Results for CCCCOc1ccc(N=Cc2cccs2)cc1 ?
TR SRC2 fluor cs: -2%; CBFb RUNX1 block: -4%; TRb-SRC2 inh: -6%; Epigenetic reg: 1%; RGS12 GoLoco inh: 9%

Results for O=C(O)c1ccc(N2C(=O)/C(=C/c3ccc(-c4ccc([N+](=O)[O-])cc4)o3)C=C2c2ccccc2)cc1 ?
TR SRC2 fluor cs: 35µM*[fluorescent]; CBFb RUNX1 block: inconclusive; TRb-SRC2 inh: 13%; Epigenetic reg: -1%; RGS12 GoLoco inh: 41%

What do the screens show for `COc1ccc(N=c2oc3c(OC)cccc3cc2C(=O)NCc2ccco2)cc1OC`?
TR SRC2 fluor cs: -13%; CBFb RUNX1 block: -3%; TRb-SRC2 inh: -5%; Epigenetic reg: 13µM*; RGS12 GoLoco inh: 6%

How did CC(=O)c1c(COC(=O)c2cccnc2)nc2ccccc2[n+]1[O-] do in these assays?
TR SRC2 fluor cs: 0%; CBFb RUNX1 block: -6%; TRb-SRC2 inh: 3%; Epigenetic reg: -3%; RGS12 GoLoco inh: 8.9µM*

Results for CCN(CC)c1ccc2cc(-c3nc(-c4ccc(OC)cc4)cs3)c(=O)oc2c1 ?
TR SRC2 fluor cs: 13%; CBFb RUNX1 block: inconclusive; TRb-SRC2 inh: 3%; Epigenetic reg: inconclusive; RGS12 GoLoco inh: 51%
